Test results from PubChem BioAssay (EPA / NIEHS).
“And” between values parts separate entries of the source, which are not always exact repeats. Equal entries are not always repeated. Some compounds were tested as several samples or in several runs, with calls that do not always agree. The source made the active and inactive calls. How the source made its calls: active means hit-call score of the fitted dose curve at least 0.9, where 1 is the maximum; inactive means score below 0.9.

Each molecule was assayed on Tissue plasminogen activator (tPA), PLAT (gene 5327) (assay: BSK_BE3C_tPA: BioMAP Diversity Plus: BE3C Assay for Tissue plasminogen activator (tPA) Biomarker Activity (AID 2283041)). Conditions: primary human bronchial epithelial cells; actives raise or lower the signal.
Procedure: BSK_BE3C is a cell-based, multiplexed-readout assay that uses bronchial epithelial cell, a human lung primary cell, with measurements taken at 24 hours after chemical dosing in a 96-well plate.BSK_BE3C_tPA is an assay component measured in the BSK_BE3C assay. It measures tPA antibody related to regulation of gene expression using ELISA technology.Data from the assay component BSK_BE3C_tPA was analyzed into 1 assay endpoint. This assay endpoint, BSK_BE3C_tPA, was analyzed with bidirectional fitting relative to DMSO as the negative control and baseline of activity. Using a type of binding reporter, gain or loss-of-signal activity can be used to understand changes in the signaling as they relate to the gene PLAT. Furthermore, this assay endpoint can be referred to as a primary readout, because this assay has produced multiple assay endpoints where this one serves a signaling function. To generalize the intended target to other relatable targets, this assay endpoint is annotated to the protease intended target family, where the subfamily is serine protease.
The levels of cell surface (or secreted, indicated by the prefix "s") biomarker endpoints were measured by ELISA. Overt cytotoxicity to cells in confluent adherent cultures (all systems other than the BT system) was assessed by measuring total protein levels using sulforhodamine B (SRB) staining in parallel cultures at the time of biomarker measurements, indicated as SRB endpoints. For proliferation assays for adherent cell types, individual cell types are cultured at sub-confluence and relative cell numbers quantified by SRB staining at time points optimized for each system (48 h: 3C and CASM3C systems; 72 h: BT and HDF3CGF systems; 96 h: SAg system). SRB was performed by staining cells with 0.1% SRB after fixation with 10% TCA and reading wells at 560 nm.Viability and proliferation of PBMC (T cells) was quantified by Alamar Blue reduction for the SAg and BT systems. For PBMC viability (referred to as PBMC Cytotoxicity within the assay endpoint names), cells were plated (75,000/well in a 96-well plate) and then chemical samples added for 1 h before addition of activators, SEB and TSST-1 (20 ng/mL final concentration each). Cells were incubated for 90 h. Then, Alamar Blue (20 uL/well) (Invitrogen, Cat DAL1100) was added for 6 h, and the plates were read with a fluorescence microplate reader at 546/580 nm (excitation/emission). For PBMC proliferation, cells were plated and activated as above but incubated for only 16 h prior to addition of Alamar Blue. Plates were read after 6 h.

SMILES	outcome	AC50
CCOc1nc(NC)nc(NC(=O)NS(=O)(=O)c2ccccc2C(=O)OC)n1	inactive	–
COC(=O)c1ccccc1S(=O)(=O)NC(=O)N(C)c1nc(C)nc(OC)n1	inactive	–
CCCN(CCC)c1c([N+](=O)[O-])cc(C(F)(F)F)cc1[N+](=O)[O-]	inactive	–
COP(=O)(OC)OC=C(Cl)Cl	inactive	–
Oc1cc(Cl)ccc1Oc1ccc(Cl)cc1Cl	–	20.4 µM (active) [middle of 4 runs]
C#CCN1C(=O)COc2cc(F)c(N3C(=O)C4=C(CCCC4)C3=O)cc21	inactive	–
COP(=S)(OC)Oc1ccc([N+](=O)[O-])cc1	inactive	–
CNC(=O)Oc1ccccc1OC(C)C	inactive	–
Cc1[nH]c(=O)n(C(C)(C)C)c(=O)c1Cl	inactive	–
O=C(O)C(F)(F)C(F)(F)C(F)(F)C(F)(F)C(F)(F)C(F)(F)C(F)(F)F	inactive	–
O=C(NC(=O)c1c(F)cccc1F)Nc1ccc(OC(F)(F)C(F)OC(F)(F)F)c(Cl)c1 (stereo not given)	inactive	–
O=[N+]([O-])/N=C1\NCCN1Cc1ccc(Cl)nc1	inactive	–
O=S(=O)(O)C(F)(F)C(F)(F)C(F)(F)C(F)(F)C(F)(F)C(F)(F)C(F)(F)C(F)(F)F	inactive	15.3 µM (active) and 16 µM (active) and 25.9 µM (active)
CCCN(CCOc1c(Cl)cc(Cl)cc1Cl)C(=O)n1ccnc1	inactive	–
CC1(c2ccc(Oc3ccccc3)cc2)OC(=O)N(Nc2ccccc2)C1=O (stereo not given)	inactive	–
O=C1c2ccccc2C(=O)N1SC(Cl)(Cl)Cl	inactive	–
CCN(CC)C(=O)SCc1ccc(Cl)cc1	inactive	–
CCC(C)Nc1c([N+](=O)[O-])cc(C(C)(C)C)cc1[N+](=O)[O-] (stereo not given)	inactive	–
O=C(Nc1ccccc1)Nc1cnns1	inactive	–
CC(C)OC(=O)Nc1cccc(Cl)c1	inactive	–

SMILES	outcome	AC50
CN1CSC(=S)N(C)C1	inactive	–
CCOCN(C(=O)CCl)c1c(C)cccc1CC	inactive	–
O=S1OCC2C(CO1)C1(Cl)C(Cl)=C(Cl)C2(Cl)C1(Cl)Cl (stereo not given)	–	21.5 µM (active)
COc1nn(CSP(=S)(OC)OC)c(=O)s1	inactive	–
CCOC1Oc2ccc(OS(C)(=O)=O)cc2C1(C)C (stereo not given)	inactive	–
CC1(C)C(C=C(Cl)Cl)C1C(=O)OC(C#N)c1ccc(F)c(Oc2ccccc2)c1 (stereo not given)	inactive	–
CC[C@H](C)[C@H]1O[C@]2(C=C[C@@H]1C)C[C@@H]1C[C@@H](C/C=C(\C)[C@@H](O[C@H]3C[C@H](OC)[C@@H](O[C@H]4C[C@H](OC)[C@@H](O)[C@H](C)O4)[C@H](C)O3)[C@@H](C)/C=C/C=C3\CO[C@@H]4[C@H](O)C(C)=C[C@@H](C(=O)O1)[C@]34O)O2 (tested in a mixture with another compound)	–	5.27 µM (active)
CNC(=O)/C=C(\C)OP(=O)(OC)OC	inactive	–
CNC(=O)Oc1cccc(N=CN(C)C)c1	inactive	–
O=C(O)CCCOc1ccc(Cl)cc1Cl	inactive	–
CCC(C)(C)C(=O)OC1=C(c2ccc(Cl)cc2Cl)C(=O)OC12CCCCC2	–	20 µM (active)
CCc1ccc(C(=O)NN(C(=O)c2cc(C)cc(C)c2)C(C)(C)C)cc1	inactive	–
C[C@H]1[C@H](c2ccc(Cl)cc2)SC(=O)N1C(=O)NC1CCCCC1	inactive	–
CCC(C)(NC(=O)c1cc(Cl)c(C)c(Cl)c1)C(=O)CCl (stereo not given)	–	11 µM (active)
O=C(O)COc1ccc(Cl)cc1Cl	inactive	–
OCCOc1ccccc1	inactive	–
Oc1ccc(Cl)cc1Cc1ccccc1	–	29.7 µM (active) [middle of 7 runs]
CC(C)(C)C(O)C(Oc1ccc(Cl)cc1)n1cncn1 (stereo not given)	inactive	–
COc1cc(OC)nc(NC(=O)NS(=O)(=O)c2cc(NC=O)ccc2C(=O)N(C)C)n1	inactive	–
